Hits are enriched below; roughly 2.8% of the tested compounds scored in any of these assays.
LGR2 inh = inhibitors of bursicon-induced LGR2 CRE-luciferase signal, primary screen, cell-based, HEK293, CRE-luciferase reporter, bursicon stimulation | Drosophila bursicon receptor LGR2 (rickets) | bursicon-stimulated, 4 h | inhibition, % at 9.99 µM | 380,000 tested, 0.35% active;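 active = drop in luminescence signal, shown as inhibition above about 50% in the replicate tests, limit read from the data, passing the limit was not always enough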;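 note: agonist challenge used bursicon conditioned medium at about half maximal strength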
TROY signal inh = inhibitors of TROY-driven NF-kB signaling, primary screen, Q293 LMP1-TROYcd cells, NF-kB luciferase, uHTS | Q293 LMP1-TROYcd NF-kB luciferase reporter, 4 h | 360,000 tested, 0.98% active | inhibition, % at 10 µM | AID 1347056, 2019;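 active = compounds whose plate-normalised and pattern-corrected inhibition of the luciferase reporter signal at the single screening dose is 50% or more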
PAX8 inh HTS = inhibitors of PAX8-driven TPO luciferase reporter, primary screen, RMG-I cells, single concentration; SteadyGlo, 24 h; 360,000 tested, 1.2% active; inhibition, % at 12.6 µM; AID 652154, 2013;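 active = mean replicate inhibition at least 60% with every replicate also reaching 60%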;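 note: luciferase light reporting Pax8 driven TPO promoter activity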
EWS-Fli inh = EWS/Fli-driven NR0B1 reporter inhibitors, primary screen, A673 cells, NR0B1 luciferase, luminescence, MLPCN library; viability-normalised; inhibition, % at 12.6 µM; 350,000 tested, 0.67% active; AID 651661, 2012;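 active = mean inhibition of at least 50% after viability correction, with every replicate also passing that limit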;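 note: firefly luciferase signal divided by Alamar Blue viability fluorescence both relative to DMSO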
TWEAK Fn14 block = inhibitors of TWEAK-Fn14 signaling, primary screen, luciferase reporter cells, uHTS; TWEAK-stimulated Fn14 reporter cells, luciferase luminescence, 8 h; inhibition, % at 10 µM; 360,000 tested, 2% active; AID 1159606, 2016; in the data active = inhibition above about 50%
Each line names hits and unclear results; the compound was inactive in the other large screens; ! = not confirmed by another sample.

CC1CCc2c(sc(NC(=O)CSc3nc(N)cc(=O)[nH]3)c2C(N)=O)C1 (stereo unspecified)	TROY signal inh 52.8, TWEAK Fn14 block 67.2
Cc1noc(C)c1NC(=O)Nc1ccc2c(c1)C(=O)N([C@@H](C)CO)C[C@@H](C)[C@H](CN(C)C(=O)C1CCCCC1)OCCCC[C@@H](C)O2	none (no result: TROY signal inh, TWEAK Fn14 block)
O=C(C[C@@H]1C/C=C/CC[C@H](Cc2ccc(F)cc2)C(=O)OC[C@@H](Cc2ccccc2)NC1=O)N[C@H](CO)Cc1ccccc1	PAX8 inh HTS 103, EWS-Fli inh inconclusive
C[C@@H](NC(=O)c1coc(=O)c(Br)c1)c1ccccc1	TWEAK Fn14 block 87.4 (no result: LGR2 inh, PAX8 inh HTS, EWS-Fli inh)
COc1cc([C@@H]2C[C@H]3CN(c4ccccc4)C(=O)[C@]34CCCN24)cc(OC)c1OC	none
CCS(=O)(=O)N1Cc2cc(C(=O)NCC3CC3)nc(-c3cccc(-c4cccnc4)c3)c2[C@H]1CCO	none (no result: TROY signal inh, TWEAK Fn14 block)
O=[N+]([O-])c1ccc(-c2ccc(C=Nc3cccc4ccccc34)o2)cc1	TROY signal inh 63, TWEAK Fn14 block 62 (no result: LGR2 inh, PAX8 inh HTS, EWS-Fli inh)
COc1ccc(NC(=O)CCS(=O)(=O)c2ccccc2Cl)cc1S(=O)(=O)Nc1ccc(Cl)cc1	EWS-Fli inh 57
C[C@H]1CN([C@@H](C)CO)C(=O)Cc2cc(NS(=O)(=O)c3ccc(F)cc3)ccc2O[C@@H]1CN(C)Cc1ccc(C(F)(F)F)cc1	none (no result: TROY signal inh, TWEAK Fn14 block)
O=C(Nc1nc(-c2ccc(F)cc2)cs1)C1CCN(C(=O)c2ccc(F)cc2)CC1	TWEAK Fn14 block 57
CCOC(=O)C1=C(COCCN)NC(C)=C(C(=O)OC)C1c1ccccc1Cl (stereo unspecified)	TROY signal inh 66!
COC(=O)/C(=C1/Oc2cc(C)oc(=O)c2S1)C(F)(F)F	EWS-Fli inh 54, TWEAK Fn14 block 98 (no result: PAX8 inh HTS)
CC(C)NC(=O)N(C)C[C@H]1Oc2ccc(NC(=O)C3CCCCC3)cc2CC(=O)N([C@H](C)CO)C[C@@H]1C	none (no result: TROY signal inh, TWEAK Fn14 block)
CC(=O)c1cccc(NC(=O)c2cnn3ccccc23)c1	none
CCn1c2ccccc2c2cc(/C=N/O)ccc21	TWEAK Fn14 block 71
O=c1cccc2c1c1cc[nH]c3ccc(=O)n2c31	TWEAK Fn14 block 54 (no result: PAX8 inh HTS)
Cc1ccc(C)c(N2CCN(C(=O)c3ccc(CS(=O)(=O)c4ccccc4C)o3)CC2)c1	TWEAK Fn14 block 55.4 (no result: LGR2 inh, EWS-Fli inh)
O=S1(=O)CCOC[C@H](Cc2ccccc2)N1Cc1cccc(C(F)(F)F)c1	none
N=C1S/C(=C\c2ccc(-c3cccc(Cl)c3)o2)C(=O)N1c1nccs1	TWEAK Fn14 block 90
Cc1ccc(S(=O)(=O)N2CCCCC2)cc1NC(=O)Cc1c[nH]c2ccccc12	PAX8 inh HTS 152.8
O=C(c1ccccc1Cl)N1N=C(c2ccc(Br)cc2)CC1c1nc2ccccc2[nH]1 (stereo unspecified)	TROY signal inh 61.4 (no result: LGR2 inh, EWS-Fli inh)
CCc1ccc(S(=O)(=O)/N=C2\C=C(Nc3ccc(O)cc3)C(=O)c3ccccc32)cc1	TROY signal inh 74, TWEAK Fn14 block 94 (no result: LGR2 inh, PAX8 inh HTS, EWS-Fli inh)
CCC1=Nc2cc(C(=O)NCc3cccnc3)ccc2Sc2ccc(C)cc21	EWS-Fli inh 65
Cc1ccc(-n2nc3c(=O)n(CC(=O)NCCc4cccs4)nc(C)c3c2C)cc1	none (no result: EWS-Fli inh)
COC(=O)C(CC#Cc1ccc2c(c1)[C@]1(C(=O)N2)[C@H](c2ccccc2OCCO)N2[C@H](c3ccccc3)[C@H](c3ccccc3)OC(=O)[C@H]2[C@@H]1C(=O)N1CCN(c2ncccn2)CC1)C(=O)OC	PAX8 inh HTS 110, EWS-Fli inh 60 (no result: LGR2 inh, TROY signal inh, TWEAK Fn14 block)
O=C(NCC1CC1)[C@@H]1[C@@H](CO)[C@@H]2Cn3c(ccc(/C=C/c4ccccc4)c3=O)[C@H]1N2C(=O)C1CC1	none (no result: TROY signal inh, PAX8 inh HTS, TWEAK Fn14 block)
Cc1cc(C(=O)Nc2cccc3c2O[C@@H](CN(C)C(=O)Nc2c(C)noc2C)[C@@H](C)CN([C@@H](C)CO)C3=O)n(C)n1	none (no result: TROY signal inh, PAX8 inh HTS, TWEAK Fn14 block)
O=C(Nc1ccc(Cl)cc1)N1C[C@@H]2[C@H](c3ccccc31)[C@@H](CO)N2C(=O)C1CC1	none (no result: TROY signal inh, TWEAK Fn14 block)
CN(C)C(=O)c1ccc(-c2ccc3c(c2)[C@@H]2[C@@H](CCN2C(=O)c2ccccc2)[C@H](CO)N3)cc1	none (no result: TROY signal inh, TWEAK Fn14 block)
CCC1=Nc2cc(C(=O)NCc3ccco3)ccc2Sc2ccc(Cl)cc21	none (no result: EWS-Fli inh)
Cc1ccccc1-c1ccc2c(c1)O[C@@H](CN(C)C(=O)c1ccccn1)[C@H](C)CN([C@H](C)CO)S2(=O)=O	none (no result: TROY signal inh, TWEAK Fn14 block)
CC(=O)Nc1ccc(S(=O)(=O)Nc2ccc3[nH]c(=O)[nH]c3c2)cc1	TWEAK Fn14 block 54
O=C(Nc1ccc(Br)c(C(F)(F)F)c1)c1ccc(C(F)(F)F)cc1	TWEAK Fn14 block 63
Cc1ccc(C(=O)Nc2ccc(N3CCN(S(C)(=O)=O)CC3)cc2)cc1C	none
O=C(C1CCCC1)N1CC(=O)N2[C@H](CO)[C@@H](c3ccc(Br)cc3)[C@H]2C1	none (no result: TROY signal inh, TWEAK Fn14 block)
C[C@@H]1CN([C@H](C)CO)C(=O)c2cc(NS(=O)(=O)c3ccc(F)cc3)ccc2O[C@@H]1CN(C)Cc1ccncc1	none (no result: TROY signal inh, TWEAK Fn14 block)
c1ccc(-c2nnnn2-c2ccccc2)cc1	none
Cc1cc(C(=O)CN2C(=O)c3ccccc3C2=O)c(C)n1Cc1cccs1	TWEAK Fn14 block 83 (no result: PAX8 inh HTS)
C[C@H]1CN([C@@H](C)CO)C(=O)c2ccccc2-c2ccccc2CO[C@H]1CN(C)Cc1cccc(O)c1	none (no result: TROY signal inh, TWEAK Fn14 block)
COc1ccc(C)cc1N1C(=N)/C(=C2/Nc3ccccc3S2)C(c2ccccc2)C1=O (stereo unspecified)	EWS-Fli inh 66.2 (no result: LGR2 inh)
CCOC(=O)NC(=O)/C(C#N)=N\Nc1cccc(Cl)c1	TROY signal inh 56
O=C1N/C(=C/c2cccn2-c2ccc(F)cc2)C(=O)N1Cc1ccccc1F	TWEAK Fn14 block 75 (no result: PAX8 inh HTS, EWS-Fli inh)
O=C(Nc1ccc(N2CCCCC2)c(Cl)c1)c1cccnc1	none (no result: LGR2 inh, EWS-Fli inh)
O=c1[nH]c(-c2ccccc2)cnc1-c1ccccc1	TWEAK Fn14 block 73
CC1CCN(C2=NC(=O)/C(=C/c3cn(-c4ccccc4)nc3-c3cccc(S(=O)(=O)N(C)C)c3)S2)CC1	TWEAK Fn14 block 76 (no result: LGR2 inh, TROY signal inh, PAX8 inh HTS, EWS-Fli inh)
O=C(c1ccc(-c2nc3ccccc3s2)s1)N1CCOCC1	LGR2 inh 76.4, PAX8 inh HTS 66.3, EWS-Fli inh 76.8 (no result: TROY signal inh, TWEAK Fn14 block)
O=C1c2ccccc2C(=O)N1C[C@@H]1CCCN(Cc2ccc(OCCO)cc2)C1	none (no result: LGR2 inh, TROY signal inh, TWEAK Fn14 block)
CCCNC(=O)Nc1ccc2c(c1)OC[C@H](C)N(Cc1cccnc1)C[C@H](C)[C@@H](OC)CN(C)C2=O	none (no result: TROY signal inh, PAX8 inh HTS, TWEAK Fn14 block)
CC1CCN(C(=O)c2ccc3c(c2NCCO)C(=O)c2ccccc2C3=O)CC1	none (no result: LGR2 inh, PAX8 inh HTS, EWS-Fli inh)
CCCC(=O)Nc1ccc2c(c1)OC[C@H](C)N(Cc1cncnc1)C[C@H](C)[C@@H](OC)CN(C)C2=O	none (no result: TROY signal inh, EWS-Fli inh, TWEAK Fn14 block)
CCn1c(SCC(=O)Nc2nc3ccc(C)cc3s2)nc2c(c1=O)SC(C)C2 (stereo unspecified)	TWEAK Fn14 block 93 (no result: LGR2 inh, PAX8 inh HTS, EWS-Fli inh)
CCN(CC(=O)Nc1c(F)cccc1F)C(=O)c1ccc(N2CCOCC2)c([N+](=O)[O-])c1	none
CCN1C(c2ccccc2)C(C)C(=O)C(C)C1c1ccccc1 (stereo unspecified)	TWEAK Fn14 block 83 (no result: LGR2 inh, TROY signal inh, PAX8 inh HTS, EWS-Fli inh)
CN1c2ccc(C3=CCCCC3)cc2[C@@H]2[C@@H](CCN2C(=O)C2CCC2)[C@H]1CO	none (no result: TROY signal inh, PAX8 inh HTS, TWEAK Fn14 block)

Compound activity as filed in PubChem BioAssay.
